Measured values reported in ChEMBL document CHEMBL1961873, “Compounds: GSK PKIS; Assays: Nanosyn kinase panel” (2012).

Experiments:
[1] = target: RAC-alpha serine/threonine-protein kinase (Homo sapiens) (UniProt P31749); details: at 0.1 µM
[2] = target: RAC-alpha serine/threonine-protein kinase (Homo sapiens) (UniProt P31749); details: at 1 µM
[3] = target: RAC-beta serine/threonine-protein kinase (Homo sapiens) (UniProt P31751); details: at 0.1 µM
[4] = target: RAC-beta serine/threonine-protein kinase (Homo sapiens) (UniProt P31751); details: at 1 µM
[5] = target: RAC-gamma serine/threonine-protein kinase (Homo sapiens) (UniProt Q9Y243); details: at 0.1 µM
RAC-gamma serine/threonine-protein kinase (Homo sapiens), sequence (Q9Y243 whole entry): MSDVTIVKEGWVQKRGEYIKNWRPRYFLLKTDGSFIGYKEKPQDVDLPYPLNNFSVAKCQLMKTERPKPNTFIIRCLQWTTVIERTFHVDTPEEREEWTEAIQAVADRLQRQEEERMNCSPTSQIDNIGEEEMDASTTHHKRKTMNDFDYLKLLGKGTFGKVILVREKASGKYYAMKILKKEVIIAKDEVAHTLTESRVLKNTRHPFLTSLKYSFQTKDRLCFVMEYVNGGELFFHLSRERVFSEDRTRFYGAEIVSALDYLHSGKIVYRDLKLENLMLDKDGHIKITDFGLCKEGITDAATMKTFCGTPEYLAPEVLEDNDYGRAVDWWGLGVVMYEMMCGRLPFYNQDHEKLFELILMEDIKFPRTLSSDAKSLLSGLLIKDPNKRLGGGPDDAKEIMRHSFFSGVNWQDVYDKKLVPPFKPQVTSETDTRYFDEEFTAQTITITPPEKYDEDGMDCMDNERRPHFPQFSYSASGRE

[6] = target: RAC-gamma serine/threonine-protein kinase (Homo sapiens) (UniProt Q9Y243); details: at 1 µM
[7] = target: G protein-coupled receptor kinase 6 (Homo sapiens) (UniProt P43250); details: at 0.1 µM
G protein-coupled receptor kinase 6 (Homo sapiens), sequence (P43250 whole entry, looked up): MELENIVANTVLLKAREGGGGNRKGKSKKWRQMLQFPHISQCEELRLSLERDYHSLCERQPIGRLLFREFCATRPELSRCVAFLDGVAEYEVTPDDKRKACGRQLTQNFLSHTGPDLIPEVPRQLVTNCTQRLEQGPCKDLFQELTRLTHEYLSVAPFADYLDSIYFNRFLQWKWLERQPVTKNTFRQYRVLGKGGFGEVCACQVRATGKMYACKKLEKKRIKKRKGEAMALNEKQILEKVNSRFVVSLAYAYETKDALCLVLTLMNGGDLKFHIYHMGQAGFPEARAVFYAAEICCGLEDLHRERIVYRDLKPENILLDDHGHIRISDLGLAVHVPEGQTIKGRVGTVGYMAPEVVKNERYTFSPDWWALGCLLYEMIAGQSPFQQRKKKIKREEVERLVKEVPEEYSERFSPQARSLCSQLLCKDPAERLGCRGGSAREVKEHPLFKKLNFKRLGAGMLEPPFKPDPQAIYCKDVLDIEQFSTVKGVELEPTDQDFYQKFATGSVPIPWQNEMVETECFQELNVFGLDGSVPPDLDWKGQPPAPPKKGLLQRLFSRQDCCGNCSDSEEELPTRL

[8] = target: G protein-coupled receptor kinase 6 (Homo sapiens) (UniProt P43250); details: at 1 µM
[9] = target: T1, Rhodopsin kinase GRK7 (Homo sapiens) (UniProt Q8WTQ7); details: at 0.1 µM
T1 sequence (whole entry): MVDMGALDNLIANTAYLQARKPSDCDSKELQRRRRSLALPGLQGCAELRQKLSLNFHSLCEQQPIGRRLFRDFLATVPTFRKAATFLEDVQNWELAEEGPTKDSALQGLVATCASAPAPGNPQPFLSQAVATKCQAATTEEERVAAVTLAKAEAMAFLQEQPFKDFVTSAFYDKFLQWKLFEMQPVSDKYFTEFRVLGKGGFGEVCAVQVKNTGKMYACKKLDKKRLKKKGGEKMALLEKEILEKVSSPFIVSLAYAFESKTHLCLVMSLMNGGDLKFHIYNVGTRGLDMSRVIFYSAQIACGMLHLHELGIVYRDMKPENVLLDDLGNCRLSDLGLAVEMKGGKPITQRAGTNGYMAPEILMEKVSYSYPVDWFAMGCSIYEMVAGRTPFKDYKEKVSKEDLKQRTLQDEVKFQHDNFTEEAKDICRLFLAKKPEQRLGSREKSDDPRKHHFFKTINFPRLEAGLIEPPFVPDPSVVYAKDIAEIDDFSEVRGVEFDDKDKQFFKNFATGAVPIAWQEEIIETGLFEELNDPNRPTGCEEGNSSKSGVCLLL

[10] = target: T1, Rhodopsin kinase GRK7 (Homo sapiens); details: at 1 µM

RAC-beta serine/threonine-protein kinase (Homo sapiens), sequence (P31751 whole entry): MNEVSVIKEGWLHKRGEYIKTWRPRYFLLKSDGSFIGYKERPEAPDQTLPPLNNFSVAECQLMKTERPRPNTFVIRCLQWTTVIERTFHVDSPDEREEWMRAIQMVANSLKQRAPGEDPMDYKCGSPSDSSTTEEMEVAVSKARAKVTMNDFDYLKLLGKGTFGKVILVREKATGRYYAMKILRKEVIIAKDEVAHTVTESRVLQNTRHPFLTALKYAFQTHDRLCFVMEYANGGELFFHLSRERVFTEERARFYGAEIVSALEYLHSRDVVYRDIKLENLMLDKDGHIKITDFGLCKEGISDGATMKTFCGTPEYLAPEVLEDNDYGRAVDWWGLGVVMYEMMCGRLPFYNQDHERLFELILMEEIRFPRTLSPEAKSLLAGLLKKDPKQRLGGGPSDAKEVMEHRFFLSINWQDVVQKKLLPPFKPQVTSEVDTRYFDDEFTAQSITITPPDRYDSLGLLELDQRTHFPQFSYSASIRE
RAC-alpha serine/threonine-protein kinase (Homo sapiens), sequence (P31749 whole entry): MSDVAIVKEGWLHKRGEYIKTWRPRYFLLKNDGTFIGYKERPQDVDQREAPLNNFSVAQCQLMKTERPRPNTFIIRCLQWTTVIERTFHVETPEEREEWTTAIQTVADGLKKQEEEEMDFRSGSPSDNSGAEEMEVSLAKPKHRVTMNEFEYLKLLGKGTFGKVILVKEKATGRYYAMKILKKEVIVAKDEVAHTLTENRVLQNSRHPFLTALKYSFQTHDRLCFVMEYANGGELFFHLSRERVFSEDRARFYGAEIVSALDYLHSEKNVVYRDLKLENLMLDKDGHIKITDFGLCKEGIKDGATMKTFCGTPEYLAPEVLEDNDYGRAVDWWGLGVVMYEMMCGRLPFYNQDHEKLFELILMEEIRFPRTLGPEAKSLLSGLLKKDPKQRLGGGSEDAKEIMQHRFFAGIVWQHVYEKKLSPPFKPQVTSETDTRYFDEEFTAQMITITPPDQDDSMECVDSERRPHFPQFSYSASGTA

| SMILES | inhibition [1] | inhibition [2] | inhibition [3] | inhibition [4] | inhibition [5] | inhibition [6] | inhibition [7] | inhibition [8] | inhibition [9] | inhibition [10] |
| --- | --- | --- | --- | --- | --- | --- | --- | --- | --- | --- |
| Cc1ccc2c(-c3ccnc(Nc4cccc(C(F)(F)F)c4)n3)c(-c3ccccc3)nn2n1 | 0.89% | 1.19% | 0.8% | 2.31% | 0.73% | 4.19% | 2.15% | 2.48% | 10.5% | 3.2% |
| NS(=O)(=O)c1ccc(Nc2cc(-c3cccc(O)c3)n[nH]2)cc1 | 0.91% | 0.58% | 1.64% | 3.28% | 2.49% | 1.75% | 1.19% | 3.55% | 3.02% | 5.39% |
| NS(=O)(=O)c1ccc(-c2cc3ccncc3cc2OCc2ccccc2)cc1 | 0.08% | 0.83% | 1.46% | 1.66% | 0.51% | 2.2% | 2.02% | 8.2% | 1.52% | 6.27% |
| CN(C)C(=O)O[C@@H]1CN[C@@H](C#Cc2cc3ncnc(Nc4ccc(OCc5cccc(F)c5)c(Cl)c4)c3s2)C1 | -0.54% | -0.11% | 0% | -1.02% | -0.71% | 0.16% | 0.14% | -1.42% | -2.8% | 11.4% |
| Cc1ccc2c(c1)/C(=N/Nc1ccc(S(N)(=O)=O)cc1)C(=O)N2 | 0.76% | -0.7% | 2.19% | -0.04% | -1.25% | 0.38% | -0.52% | -1.05% | 0.29% | 4.95% |
| Nc1nccc(C#Cc2cncnc2Nc2ccc(OCc3cccc(F)c3)c(Cl)c2)n1 | 1.34% | 0.92% | 1.52% | 1.54% | 2.87% | 1.85% | 1.35% | -4.58% | 4.51% | 1.2% |
| Cc1ccc(NC(=O)CC2CC2)cc1-c1ccc(C(=O)NCC2CC2)cc1 | 0.17% | 0.7% | 1.47% | 1.58% | 1.47% | 1.65% | 2.05% | 6.65% | 0.94% | 0.75% |
| CS(=O)(=O)Nc1cccc(-c2ccc3c(NC(=O)C4CC4)n[nH]c3c2)c1 | 0.47% | -0.39% | 0.26% | 0.15% | 0.35% | -2.8% | 1.58% | -0.72% | 0.25% | 2.21% |
| COc1cc(Nc2nccc(-c3cnn4ncccc34)n2)cc(OC)c1 | 0.23% | 0.24% | 0.16% | 0.1% | 0.27% | 1.18% | 0.91% | -0.01% | 6.32% | 9.43% |
| CN1CCN(C(=O)c2ccc(NC(=O)Nc3ccc(N(C)c4ccnc(Nc5ccc(CS(C)(=O)=O)cc5)n4)cc3)cc2)CC1 | 0.3% | -0.86% | -0.33% | 1.06% | 0.49% | 1.64% | 2.2% | 1.86% | 4.4% | 0.44% |
| COc1cc2ncn(-c3cc(OCc4ccccc4S(C)(=O)=O)c(C#N)s3)c2cc1OC | 1.44% | 1.02% | 2.07% | 1.33% | 2.7% | 1.68% | 13.8% | 3.6% | 8.51% | 40.4% |
| CCn1c(-c2nonc2N)nc2ccc(F)cc21 | 0.42% | 0.42% | 1.94% | 2.93% | 1.09% | 2.41% | 9.58% | 11.3% | 5.6% | 11.3% |
| COC(=O)c1ccc2c(c1)C(=Cc1cc(Br)c(O)c(Br)c1)C(=O)N2 | 0.91% | 0.66% | 0.67% | 1.05% | 1.09% | 2.88% | 7.82% | 43.5% | 12.8% | 28.4% |
| N#Cc1cccc(Nc2nccc(-c3cnn4ncccc34)n2)c1 | 0.4% | 1.36% | 1.11% | 1.66% | 3.16% | 5.1% | 2.91% | 8.01% | 6.46% | 21.6% |
| Cc1ccc(C(=O)NC2CC2)cc1-c1ccc2[nH]ncc2c1 | -2.21% | -1.97% | -3.64% | -3.23% | -4.12% | 0.95% | 1.1% | -1.57% | -1.33% | -8.83% |
| c1ccc(Nc2ncc(-c3ccccc3)o2)cc1 | 1.4% | 0.83% | 0.54% | 2.99% | 1.75% | 3.46% | 4.61% | 4.8% | 9.62% | 4.71% |
| Cc1ccc(Nc2ccnc(Nc3cccc(C(N)=O)c3)n2)cc1O | -3.35% | -2.06% | -1.66% | -2.15% | -2.03% | -1.07% | 1.49% | 6.26% | 1.62% | 0.17% |
